According to the supplement of paper PMC13380429:

Legend:
[1] = test system: Vero E6 infected with SARS-CoV-2; assay: morphology score (similarity to uninfected cells); higher = more like uninfected cells; settings: 24 h
[2] = test system: Vero E6 infected with SARS-CoV-2; assay: SARS-CoV-2 infection rate relative to infected DMSO; higher = more infection, active = 60 or less; settings: 24 h

Compound	morphology score [1]	SARS-CoV-2 infection rate [2]
O=C(O)CC(S)C(=O)O (stereo not given) [mercaptosuccinic-acid] (10 µM)	-0.089	108% (inactive)
O=C(O)C1(C(=O)O)CCC1.[NH2-].[NH2-].[Pt+2] [carboplatin] (10 µM)	-0.0106	102% (inactive)
Cc1ccccc1C(=O)Nc1ccc(C(=O)N2CCCC(N(C)C)c3ccccc32)cc1 (stereo not given) [mozavaptan] (0.833333 µM)	0.0205	117% (inactive)
N#Cc1ccc2[nH]c(O)c(-c3ccc(CN4CCOCC4)cn3)c2c1 (10 µM)	-0.238	100% (inactive)
COc1ccc2cccc(CCNC(C)=O)c2c1 [agomelatine] (10 µM)	0.11	114% (inactive)
O=C(/C=C/c1ccccc1)NC(NC(=S)Nc1cccc2cccnc12)C(Cl)(Cl)Cl (stereo not given) [salubrinal] (10 µM)	-0.178	108% (inactive)
CC(=O)C1=C(O)[C@@H]2[C@H]3c4c[nH]c5cccc(c45)C[C@H]3C(C)(C)N2C1=O [cyclopiazonic-acid] (0.833333 µM)	0.361	76.5% (inactive)
O=C(Nc1ccc(S(=O)(=O)Nc2nccs2)cc1)C(c1ccccc1)c1ccccc1 (10 µM)	-0.0899	105% (inactive)
CC(=O)OCC1=C(C(=O)O)N2C(=O)[C@@H](NC(=O)Cc3cccs3)[C@H]2SC1 [cephalothin] (10 µM)	-0.0126	102% (inactive)
C[C@]12CC[C@@H]3c4ccc(OC(=O)c5ccccc5)cc4CC[C@H]3[C@@H]1CC[C@@H]2O [estradiol-benzoate] (10 µM)	-0.19	111% (inactive)
